Rows were chosen to be rich in hits. Some 7.9% of all compounds tested hit in one or more screens of this group.
Marburg entry inh = Marburg virus entry inhibition; Marburg virus pseudotyped entry inhibition, cell reporter; Potency, µM (titrated, usually from 37.8 µM), for inactives: top-dose activity change, negative = inhibition, most hits filed as inhibitors; 300,000 tested, 1.8% active; calls by dose curve; tested in HEK293 cells; note: potency is the fitted concentration of half-maximal effect
LASV entry inh = inhibitors of Lassa virus binding or cell entry; 300,000 tested, 1.2% active; AID 540256; Potency, µM (series often up to 37.9 µM), for inactives: at the top dose activity change, negative = inhibition, usual class: inhibitors; Lassa virus pseudotype entry inhibition, cell reporter; calls by dose curve; tested in HEK293 cells; note: potency is the fitted concentration of half-maximal effect; nearly all actives have a fitted effect of over 50% in size
FMDV antiviral = blocks foot and mouth disease virus. FMDV antiviral cell-based qHTS. Potency, µM (series often up to 57.9 µM), without a hit: at the highest dose activity change, negative = inhibition, usual class: inhibitors. 410,000 tested, 1.2% active; calls by dose curve; tested in HEK293T cells; note: read-out not given here; potency is the fitted concentration of half-maximal effect; nearly all actives have a fitted effect of over 45% in size
HCMV antiviral = blocks human cytomegalovirus replication. HFF cells, HCMV-luciferase reporter, 72 h; hits give low values. activity change, negative = inhibition, % at 57.5 µM. 410,000 tested, 4.5% active; in the data active = activity change below about -60%; inconclusive = no clear call, values can overlap the other calls; inactive = above about -39%
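Compounds were evaluated in HFFs infected with an HCMV luciferase reporter virus (MOI 1 PFU/cell). Luciferase in lysates collected 72 h post infection served as the replication measure.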
HCV inhibitor = blocks hepatitis C virus; Huh7.5.1 HCVcc-Cre infection, luciferase reporter, 44 h; Potency, µM (series often up to 41.8 µM), for the others: top-dose activity change, negative = inhibition, hits mostly inhibitors; 340,000 tested, 3.4% active; active = well fitted inhibition curve with a large enough effect; inconclusive = small, poorly fitted or top-dose-only effect, or another doubt; inactive = no such curve, though single readings can be large or run the other way; note: potency is the fitted concentration of half-maximal effect
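Cells seeded at 1,000/well and cultured 4 h, then compounds added followed by HCVcc-Cre virus (~0.5 moi). After 44 h further culture, luciferase substrate was added, plates held 15 min at room temperature, and luminescence read for 15 sec.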
Numbers without * were called inactive; ? = inconclusive; . = not tested or not shown; + = active, no number; ! = not confirmed by another sample; [ ] = another dose, or the depositor's remark. % is set by controls: 0 for no effect and ±100 for the full control effect.

SMILES	Marburg entry inh	LASV entry inh	FMDV antiviral	HCMV antiviral	HCV inhibitor
O=C(CCNC(=O)OCC1c2ccccc2-c2ccccc21)NOCc1ccccc1	.	.	-11%	-77*	-8%
COC(=O)C1CCN(Cc2ccc3c(c2)CN(C(=O)C(C)N2CCOCC2)CCO3)CC1 (stereo not given)	.	.	-6%	.	.
CCc1ccc(NC(=O)CSc2ccc(-c3sc(C)nc3C)nn2)cc1	.	.	-21%	-39	11µM*
CN(Cc1cccc(-c2cccnc2)c1)C(=O)Oc1ccc([N+](=O)[O-])cc1	.	.	35µM*	-40	.
Cc1ccc(NC(=O)Cn2c(=O)n(Cc3nc(-c4ccccc4)no3)c(=O)c3cc4c(cc32)OCO4)cc1C	.	-23%[46.1 µM]	?	18	.
CCOc1ccc(NC(=O)CN(C)C(=O)C2CCN(c3ncnc4sc(C)c(C)c34)CC2)cc1OCC	?	-11%	?	-68*	.
COc1ccccc1C(=O)/C=C/c1ccc(N2CCCCC2)c([N+](=O)[O-])c1	?	?	35µM*	-80*	11µM*
CCOC(=O)[C@]12Cc3cc(OC)ccc3[C@H]1N(Cc1ccccc1)C(=O)c1ccccc12	.	.	0%	-13	?
COC(=O)c1c(NC(=O)c2cc3ccccc3c(=O)o2)sc2c1CCCC2	-1%[46.1 µM]	5%[46.1 µM]	-11%	10	.
O=C(C1CCN(S(=O)(=O)c2ccc(Br)s2)CC1)N1CCN(c2cccc(C(F)(F)F)c2)CC1	?	8.9µM*	?	?	.
CCC1CN(CCNC(=O)c2cccc(C(=O)OC)c2)Cc2cc(OC)ccc2O1 (stereo not given)	.	.	54%	.	.
COc1ccc(Nc2cc3[nH]c(-c4ccccc4)cc3cn2)cc1	.	.	.	1	.
Cn1nc(-c2ccc(N3CCCCC3)c(NC(=O)c3ccco3)c2)c2ccccc2c1=O	?	?	0%	-29	7.1µM*!
O=C(c1cccc(S(=O)(=O)N2CCc3ccccc32)c1)N1CCN(CCO)CC1	?	6%[46.1 µM]	14%	-14	-11%
O=C(O)c1sc2cc(C(F)(F)F)cnc2c1-c1ccccc1	1%	1%	2%	-8	18%
CCC[C@H]1[C@@H](NS(=O)(=O)c2ccc(NC(C)=O)cc2)CC[C@@]23CCCN2C(=O)CCC[C@@H]13	.	.	.	-8	.
C[C@@H](c1ccccc1)N1C(=O)[C@@H]2[C@H]3[C@H](O)[C@H](O)CC(=NNC(=O)OCc4ccccc4)[C@@H]3CC[C@H]2C1=O	-18%[14.2 µM]	.	.	.	.
O=C(Nc1ccc(N2CCOCC2)c(Cl)c1)c1cc(F)c(F)cc1Cl	26%	5%	-15%	-40	?
CCCCn1c(CCC)nc([N+](=O)[O-])c1Sc1ccc(Cl)cn1	?	?	?	-77*	-28%
COc1ccc(C)cc1NC(=O)CSc1nnc(-c2ccc(C)cc2)o1	.	.	-29%	123	-17%
C[C@]1(O)CC(=O)C=C[C@H]1Nc1ccccc1	.	.	25µM*	?	-14%
COc1cccc(CC(=O)Nc2nc(-c3cccnc3)cs2)c1	3%	?	-19%	-62*	-8%
Cc1sc2nc(SCCN(C)C)n(-c3ccccc3)c(=O)c2c1-c1ccc(F)cc1	?	?	-4%	?	7.1µM*
CN(c1ccccc1)P(=O)(N(C)c1ccccc1)N(C)c1ccccc1	.	.	-29%	-86*	-13%
COc1cc(/C=C/c2cccc[n+]2C)ccc1OCC(=O)Nc1ccccc1	-5%[46.1 µM]	4%[46.1 µM]	-1%	-29	-8%
SMILES	Marburg entry inh	LASV entry inh	FMDV antiviral	HCMV antiviral	HCV inhibitor
CCOC(=O)c1ccc2nc(Nc3nc4ccc(F)cc4s3)sc2c1	?	-13%	?	-91*	11%
Cc1ccc(/C=C2\SC(=S)N(CCCC(=O)Nc3nccs3)C2=O)cc1	?	6%	-24%	?	5%
COc1ccc(Cl)cc1Nc1nc(N)c2ccccc2n1	?	-24%[46.1 µM]	9%	84	14µM*
Cc1ccc(S(=O)(=O)Cn2nnnc2CN2CCCC3(CCCCC3)C2)cc1	?	?	.	-68*	3%
O=C(CNC(=O)c1ccccc1O)N/N=C/c1cc(Br)ccc1OC(=O)/C=C/c1ccco1	?	5.6µM*	-30%	-74*	?
CC1(C)Oc2ccc3ccc(=O)oc3c2C[C@H]1O[C@@H]1O[C@H](CO)[C@@H](O)[C@H](O)[C@H]1O	.	.	-23%	3	23%
CSC1=C(C#N)C(=O)NC(c2ccccc2O)S1 (stereo not given)	-2%	26%	?	11	19%
CCn1c2ccccc2c2cc(NS(=O)(=O)c3ccc(C)cc3)ccc21	?	?	12%	-60*	?
COC(=O)[C@]12CCCCC=C1N(Cc1cccc3ccccc13)C(=O)[C@H](CC(=O)NCC13CC4CC(CC(C4)C1)C3)C2	.	.	-14%	-85*	.
Cn1c(=O)c2c(nc(CN3CCN(CCO)CC3)n2Cc2cccc3ccccc23)n(C)c1=O	12µM*	-19%	0%	-14	?
CCOC(=O)c1c(NC(=O)c2cccs2)sc(C(=O)N2CCOCC2)c1C	10%[46.1 µM]	3%	14%	-22	-19%
Cc1csc(NC(=O)C2COc3ccccc3O2)n1 (stereo not given)	4.5µM*	?	13µM*	25	-19%
CCOC(=O)Cc1csc(N/N=C/c2ccc(Cl)cc2)n1	?	-9%	-29%	-23	-12%
O=C1[C@H]2CCCC[C@H]2C(=O)N1CCCCN1CCN(c2nsc3ccccc23)CC1	.	.	-28%	-61*	-28%
Nc1nccc(SCc2ccc(Cl)cc2Cl)n1	-17%	?	-16%	-15	-21%
CC(C)(C)OC(=O)N(CCc1ccccc1)Cc1ccccc1OCc1cccc(NC(=O)C2CCCC2)c1	.	.	4%	-10	-29%
COc1cc(CC2C(=O)OCC2C(=O)c2ccc3c(c2)OCO3)cc(OC)c1OC (stereo not given)	23%	10%[46.1 µM]	-14%	24	25%
c1ccc(-c2ccccc2OCCCCN2CCCCC2)cc1	7.1µM*	?	-24%	?	?
Clc1ccc(-n2ncc3c(N4CCCCCC4)ncnc32)cc1	.	.	?	-79*	-5%
Cc1ccc(-c2cc(C#N)c(=O)n(Cc3c(Cl)cccc3Cl)c2)cc1	-26%	3%	15%	-62*	2%
CCOC(=O)N1CCC(NC(=O)c2ccc3c(c2)N(Cc2ccc(Cl)cc2)C(=O)c2ccccc2S3=O)CC1 (stereo not given)	?	-24%[46.1 µM]	-26%	-82*	.
CCOC(=O)c1c(C)[nH]c(C(=O)OCC(=O)N2CCN(S(=O)(=O)c3ccc(C)cc3C)CC2)c1C	.	.	?	-29	14µM*
CCOC(=O)Cc1c(C)nc2c(C#N)c[nH]n2c1=O	-3%	27%[14.3 µM]	-17%	22	.
[O-]/C(=C(\C(=S)Nc1ccc(SC(F)F)cc1)[n+]1ccccc1)c1cc(Cl)ccc1Cl	?	?	-10%	-61*	?
